Results from PubChem BioAssay AID1689 (NMMLSC, 2009).
Entries with a potency or affinity are not part of this list.

target: ATP-dependent translocase ABCB1 (Homo sapiens) (UniProt P08183); assay: ABCB1 efflux pump inhibitor potency, dose response, Jurkat-DNR cells, JC-1, flow cytometry (AID 1689); conditions: JC-1 efflux; series mostly up to 66.6 µM; inhibition: at the top concentration
Sequence (P08183 whole entry, looked up): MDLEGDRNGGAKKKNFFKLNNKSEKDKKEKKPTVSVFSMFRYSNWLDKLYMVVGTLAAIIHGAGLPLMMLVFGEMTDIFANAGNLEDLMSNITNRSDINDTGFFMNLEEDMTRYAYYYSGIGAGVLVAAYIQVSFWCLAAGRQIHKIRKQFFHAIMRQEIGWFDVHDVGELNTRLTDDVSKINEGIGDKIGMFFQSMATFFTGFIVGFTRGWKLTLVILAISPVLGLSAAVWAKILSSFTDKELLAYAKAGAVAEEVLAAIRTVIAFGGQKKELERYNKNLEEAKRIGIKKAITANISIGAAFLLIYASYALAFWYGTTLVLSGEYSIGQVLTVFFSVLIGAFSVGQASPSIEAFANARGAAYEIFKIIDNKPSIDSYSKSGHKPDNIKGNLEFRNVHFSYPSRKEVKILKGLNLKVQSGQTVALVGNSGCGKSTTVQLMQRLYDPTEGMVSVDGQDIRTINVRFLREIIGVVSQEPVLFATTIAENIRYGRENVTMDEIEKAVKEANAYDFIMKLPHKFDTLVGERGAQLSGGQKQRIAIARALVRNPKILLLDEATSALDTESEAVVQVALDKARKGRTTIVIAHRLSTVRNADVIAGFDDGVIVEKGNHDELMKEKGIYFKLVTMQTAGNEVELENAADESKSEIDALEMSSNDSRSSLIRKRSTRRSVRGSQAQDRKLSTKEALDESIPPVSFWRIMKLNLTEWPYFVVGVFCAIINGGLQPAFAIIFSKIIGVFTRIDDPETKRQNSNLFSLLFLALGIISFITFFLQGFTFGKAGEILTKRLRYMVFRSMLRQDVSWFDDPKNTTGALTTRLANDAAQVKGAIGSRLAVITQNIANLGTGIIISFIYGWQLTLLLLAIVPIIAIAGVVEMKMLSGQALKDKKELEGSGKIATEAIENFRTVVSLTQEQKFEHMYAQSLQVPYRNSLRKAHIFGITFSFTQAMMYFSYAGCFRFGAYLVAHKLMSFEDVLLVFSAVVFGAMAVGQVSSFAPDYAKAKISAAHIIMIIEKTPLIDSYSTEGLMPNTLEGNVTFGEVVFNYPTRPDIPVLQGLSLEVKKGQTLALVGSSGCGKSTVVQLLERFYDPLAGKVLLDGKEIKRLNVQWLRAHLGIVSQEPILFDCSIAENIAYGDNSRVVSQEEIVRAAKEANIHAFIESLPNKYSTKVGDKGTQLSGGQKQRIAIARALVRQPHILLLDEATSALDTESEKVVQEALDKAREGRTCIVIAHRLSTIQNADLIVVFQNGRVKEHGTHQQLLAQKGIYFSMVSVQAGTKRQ

inhibition, inactive:
Cc1c(C(=O)Nc2ccc(F)cc2)c2ccccn2c1CCc1ccncc1 19.6%, CC(=O)Nc1ccc(Nc2ccc(S(=O)(=O)C(F)(F)F)cc2[N+](=O)[O-])cc1 15.1%, N#CC(C#N)=C1C=C2C=C(N3CCOCC3)CCC2CC1 (stereo unspecified) -7.21%, Cc1cc(C)c(C#N)c(SCc2c(F)cccc2[N+](=O)[O-])n1 14.2%, COc1ccccc1Nc1nc2nonc2nc1N1CCCCC1C (stereo unspecified) 5.44%, COc1cc(C(=O)Nc2ccc(S(=O)(=O)NC(C)C)cc2)cc(OC)c1OC 3.51%
